What all share (conditions): concentration: 1 μM, replicates: in singlicate; n = 1
Assay [1] relates to CAMK1.
For assay [2], the system named is CAMK2A.
In assay [3] the test system is CAMK2B.
Assay [4] deals with CAMK2D.
Assay [5] deals with CAMK2G.
Assay [6] deals with CAMK4.
Assay [7] concerns CAMKK1.
Assay [8] relates to CAMKK2.
In assay [9] the test system is CASK.
The subject of assay [10] is T1, CDC2L1.
T1 construct: gene CDK11B
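Also: KINOMEscan kinase panel screen.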

For `COc1ccc(-c2coc3ccc(-c4nnc(SCc5ccc(OC)c(C(F)(F)F)c5)o4)cc23)cc1`, the “%Inh” value is 0% in [1]; 0% in assay [2]; 1% in assay [3]; 7% in [4]; 0% in [5]; 12% in assay [6]. Moreover, the “%Inh” value in [7] is reported as 1%; in assay [8], 2%; in assay [9], 1%; in assay [10], 0%.

In the case of `COc1ccc(Nc2nccc(NCCNC(=O)c3cc4ccccc4s3)n2)cc1` [GSK1379896], the “%Inh” value in assay [1] is reported as 4%; in assay [2] it was 0%; in assay [3] it was 0%; in assay [4] it was 0%; in assay [5], 16%; in assay [6] it was 0%. The “%Inh” value in [7] was found to be 0%; in assay [8], 0%; in [9] it was 5%; in assay [10], 0%.

Regarding `Cc1ccc(F)c(C(=O)Nc2cccc(-c3nn4ccccc4c3-c3ccnc(Nc4cccc(F)c4)n3)c2)c1F` [GSK361061], the “%Inh” value is 26% in assay [1]; 5% in assay [2]; 0% in assay [3]; 8% in [4]; 15% in assay [5]; 11% in [6]. The “%Inh” value is on record as 17% in assay [7], 14% in assay [8], 19% in assay [9] and 0% in assay [10].

Take `Nc1ncc(-c2ccc3nccc(-c4ccncc4)c3c2)cc1S(=O)(=O)N1CCOCC1` [GSK1627798]: the “%Inh” value in assay [1] is given as 27%; in [2], 0%; in assay [3], 0%; in assay [4], 0%; in assay [5] it was 49%; in assay [6], 0%. For the same compound, the “%Inh” value in assay [7] turned out to be 57%; in assay [8], 78%; in assay [9], 48%; in assay [10] it was 0%.

For the compound `c1ccc(Oc2ccc(Nc3ccnc4cc(-c5ccc(CNCCN6CCOCC6)o5)ccc34)cc2)nc1` [GW567145], the “%Inh” value in [1] is listed as 26%; in [2], 0%; in [3], 0%; in [4], 0%; in [5], 1%; in assay [6], 0%. For the same compound, the “%Inh” value in assay [7], in assay [8], in [9] and in assay [10] was 0% each time.

With `COc1cc(Nc2nccc(-c3c(-c4cccc(NC(=O)c5c(F)cccc5F)c4)nn4ccccc34)n2)cc(OC)c1OC` [GSK323521], the “%Inh” value in assay [1] is on record as 31%; in assay [2], 3%; in assay [3], 0%; in assay [4] it was 35%; in assay [5] it was 40%; in assay [6], 30%. Moreover, the “%Inh” value is 40% in assay [7], 38% in assay [8], 5% in assay [9] and 0% in [10].

For the compound `COc1cc(Nc2nccc(N3CCC(NC(=O)c4cc5ccccc5s4)C3)n2)cc(OC)c1OC` (stereo not shown) [GSK1379760], the “%Inh” value in assay [1] was 17%; in assay [2], 0%; in assay [3], 1%; in assay [4], 0%; in assay [5] it was 29%; in assay [6], 0%. Further, the “%Inh” value is on record as 12% in assay [7], 0% in assay [8], 12% in assay [9] and 0% in assay [10].

With `COC(=O)Nc1nc2ccc(Oc3ccc(NC(=O)Nc4cc(C(F)(F)F)ccc4F)cc3)cc2n1C.Cl` [GW692089], the “%Inh” value is 0% in assay [1]; 0% in [2]; 0% in [3]; 0% in assay [4]; 3% in [5]; 0% in assay [6]. Further, the “%Inh” value in assay [7] was determined as 4%; in assay [8], 0%; in [9], 1%; in assay [10] it was 0%.

Take `C[C@@H](Oc1cc(-n2cnc3cc(-c4ccnc(NCCS(C)(=O)=O)c4)ccc32)sc1C(N)=O)c1ccccc1Cl` [GSK907232]: the “%Inh” value in assay [1] is 15%; in [2], 0%; in assay [3] it was 0%; in [4], 5%; in assay [5] it was 33%; in [6], 0%. Further, the “%Inh” value was determined as 21% in assay [7], 80% in assay [8], 57% in assay [9] and 0% in [10].

In the case of `CN(c1ccc(NC(=O)Nc2cc(C(F)(F)F)ccc2F)cc1)c1ccnc(Nc2ccc(S(N)(=O)=O)cc2)n1` [GW809893], the “%Inh” value in assay [1] worked out at 48%; in assay [2] it was 0%; in [3], 4%; in assay [4] it was 1%; in assay [5], 9%; in [6], 0%. For the same compound, the “%Inh” value in [7] amounted to 16%; in assay [8], 15%; in [9], 35%; in assay [10] it was 88%.

Regarding `Cc1cccc(NC(=O)Nc2ccc(Oc3ncnc4ccn(C)c34)cc2)c1`, the “%Inh” value in [1], in [2], in [3], in assay [4], in assay [5] and in assay [6] was 0% in each case. The “%Inh” value in assay [7], in assay [8], in assay [9] and in assay [10] was 0% in each case.

`COc1cc(Nc2nccc(-c3c(-c4cccc(NC(=O)c5c(F)cccc5F)c4)nn4ncccc34)n2)cc(OC)c1OC` [GSK327238]: the “%Inh” value in assay [1] is reported as 58%; in assay [2] it was 0%; in assay [3] it was 0%; in assay [4], 10%; in [5], 19%; in [6], 0%. The “%Inh” value is reported as 24% in [7], 18% in [8], 14% in [9] and 16% in assay [10].

`CCn1c(-c2nonc2N)nc2c(C#CC(C)(C)O)ncc(OCCCCN)c21.O=C(O)C(F)(F)F.O=C(O)C(F)(F)F` [GSK507274]: the “%Inh” value was found to be 31% in assay [1]; 0% in [2]; 0% in assay [3]; 4% in assay [4]; 19% in assay [5]; 50% in assay [6]. For the same compound, the “%Inh” value in assay [7] stood at 0%; in assay [8], 0%; in assay [9], 19%; in assay [10], 0%.

For `O=C(Nc1cccc(Oc2ccc3nc(NC(=O)C4CC4)cn3n2)c1)c1ccccc1C(F)(F)F`, the “%Inh” value came to 7% in assay [1]; 100% in assay [2]; 100% in [3]; 1% in [4]; 0% in [5]; 0% in assay [6]. In addition, the “%Inh” value in assay [7] is listed as 1%; in assay [8], 0%; in [9] it was 6%; in assay [10] it was 0%.

Consider `CCS(=O)(=O)c1ccc(OC)c(Nc2nccc(-c3c(-c4cccc(NC(=O)c5c(F)cccc5F)c4)nn4ncccc34)n2)c1` [GSK326180], for which the “%Inh” value is recorded as 9% in assay [1]; 0% in assay [2]; 0% in assay [3]; 15% in [4]; 27% in assay [5]; 0% in assay [6]. The “%Inh” value in assay [7] was 0%; in assay [8], 20%; in assay [9] it was 16%; in [10] it was 0%.

Consider `O=C(Nc1cccc(-c2nn3ccccc3c2-c2ccnc(Nc3cccc(F)c3)n2)c1)c1c(F)ccc(F)c1Cl` [GSK357952], for which the “%Inh” value in [1] was 12%; in [2], 0%; in assay [3], 0%; in [4] it was 0%; in assay [5], 0%; in assay [6], 13%. The “%Inh” value came to 0% in [7], 0% in assay [8], 4% in assay [9] and 0% in assay [10].

These data come from article PMC5540273 (PLoS ONE, 2017).
